The source of these data is PubChem BioAssay.

The subject of experiment [1] is Wnt5a (protein binding on small-molecule microarray). Nature of the experiment: Wnt5a binders on small-molecule microarray, primary screen, biophysical, 635/667 nm fluorescence (AID 1142).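 Further: fluorescence read at 667 nm with signal to noise per printed feature.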 The note with it: 635 nm fluorescence, higher = more signal.
A short description of experiment [2]: cell viability in Huh7 cells, primary screen, cytotoxicity control for HCV replication inhibitor project, CellTiter-Glo luminescence, basal, 48 h (AID 1143).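 Further: Huh7 hepatoma cells carrying a hepatitis C replication reporter with no stimulus; test concentration not given here.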 The settings on record: Huh7 HCV replicon, CellTiter-Glo luminescence, 48 h, higher = more signal, called active from +8 up or from −8 down unless noted. (In general: Cellular ATP, detected with luciferase, serves as a proxy for viable cell number.)

The nature of experiment [3]: P. aeruginosa biofilm formation inhibitors, primary screen, PAO1 strain, BacTiter-Glo luminescence, LB-PBS (AID 1144). The note with it: 12 h, higher = more signal.
Experiment [4] is described as follows: CREB reporter modulators without forskolin, primary screen, cell-based, PC12, CRE-LacZ reporter, unstimulated (AID 1145). The note with it: no forskolin, luminescence, 4.5 h; higher = more signal, called active from +8 up or from −8 down unless noted.
Experiment [5] can be described thus: CREB reporter modulators under forskolin, primary screen, cell-based, PC12, CRE-LacZ reporter, forskolin-stimulated (AID 1146).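 Further: PC12 cells with 6xCRE LacZ reporter stimulated by forskolin 10 µM; beta-galactosidase reporter signal reflecting CREB driven transcription.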 The note with it: luminescence, 4.5 h; higher = more signal, called active from +8 up or from −8 down unless noted.
The target of experiment [6] is Streptavidin (Streptomyces avidinii) (UniProt P22629). Nature of the experiment: streptavidin binders on small-molecule microarray, primary screen, artefact control for SMM compound annotation, biophysical, 635/667 nm fluorescence (AID 1147).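 Further: signal reflects streptavidin binding to arrayed compounds as a control protein.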 The settings on record: streptavidin binding, higher = more signal.
Experiment [7] is described as follows: small-molecule binders of probe aInhba, primary screen, biochemical, small-molecule microarray, 635/667 nm fluorescence (AID 1148).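 Further: score merges 667nm spot fluorescence with signal-to-noise for antibody binding to printed compounds.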 The note with it: higher = more signal; small-molecule microarray, probe aInhba, fluorescence unless noted.
For experiment [8], the target named is Torsin-1A (Homo sapiens) (UniProt O14656). Nature of the experiment: torsin A binders from cell lysate, primary screen, small-molecule microarray, wild-type, 635/667 nm (AID 1149). The note with it: COS7 hTOR1A-WT lysate, 635 nm fluorescence, higher = more signal.
Experiment [9] has the same target. Nature of the experiment: small-molecule binders of mutant TOR1A in lysate, primary screen, cell lysate, small-molecule microarray, COS7 lysate, 635/667 nm fluorescence (AID 1150).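 Further: score pools 667 nm emission and signal to noise measuring lysate protein binding.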 The note with it: COS7 hTOR1A mutant lysate, 635 nm fluorescence, higher = more signal.
Experiment [10] has as its system Sonic hedgehog protein (Shh). Put plainly: small-molecule binders of Shh protein, primary screen, biochemical, small-molecule microarray, 635/667 nm fluorescence (AID 1151).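 Further: Shh protein binding to compounds spotted on small-molecule microarray slides; score combines spot fluorescence intensity with signal-to-noise across triplicate slides.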 The note with it: small-molecule microarray binding, 635 nm fluorescence; higher = more signal.
A short description of experiment [11]: E. coli DRC41 culture turbidity changes, primary screen, E. coli filamentation inducer project, strain DRC41, OD650, 48 h (AID 1152).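 Further: E. coli MC1000 strain DRC41 lacking acrAB efflux pump and sulA.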 The note with it: E. coli DRC41 (acrAB sulA); higher = more signal, called active from +8 up or from −8 down unless noted.
Experiment [12] in a line: small-molecule binders of probe aLefty1, primary screen, biochemical, small-molecule microarray, 635/667 nm fluorescence (AID 1153).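 Further: score merges spot fluorescence with signal-to-noise ratio from the scanned slide images.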 The note with it: higher = more signal; small-molecule microarray, probe aLefty1, fluorescence unless noted.
Experiment [13] can be described thus: PSAC antagonists in infected red cells, primary screen, cell-based, P. falciparum Indochina, OD700, 1 h (AID 1154). The settings on record: P. falciparum Indochina infected RBC osmotic lysis; higher = more signal, called active from +8 up or from −8 down unless noted.
A short description of experiment [14]: PSAC antagonists in infected red cells, primary screen, cell-based, P. falciparum Indochina, OD700, 2 h (AID 1155).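 Further: lysis reports solute entry through the parasite surface anion channel PSAC; channel blockers reduce lysis of infected cells.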 The settings on record: P. falciparum Indochina infected erythrocytes, osmotic lysis OD700; higher = more signal, called active from +8 up or from −8 down unless noted.
Experiment [15] can be described thus: osmotic lysis modulators in infected erythrocytes, primary screen, PSAC antagonist project, cell-based, P. falciparum Indochina, OD700, 3 h (AID 1156). The note with it: higher = more signal, called active from +8 up or from −8 down unless noted.
The nature of experiment [16]: PSAC antagonists in infected red cells, primary screen, cell-based, P. falciparum Indochina, OD700, 18 h (AID 1157). The settings on record: P. falciparum Indochina infected erythrocytes, osmotic lysis OD700, 18 h; higher = more signal, called active from +8 up or from −8 down unless noted.
Experiment [17] in a line: modulators of S6 phosphorylation in cells, primary screen, cell-based, A549, cytoblot, luminescence, serum-stimulated (AID 1158).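 Further: serum-stimulated A549 lung adenocarcinoma cells; signal is phosphorylated S6 detected by cytoblot immunostaining with HRP secondary.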 The note with it: A549 phospho-S6 cytoblot, 5 h, higher = more signal.
Experiment [18] concerns the target NADPH oxidase 2 (Homo sapiens) (UniProt P04839). Nature of the experiment: NOX2-dependent H2O2 signal modulators, primary screen, NOX inhibitor project, cell-based, HEK293-NOX2, PMA-stimulated, Amplex Red fluorescence (AID 1159). Further: test concentration not given here. The note with it: 45 min; higher = more signal, called active from +8 up or from −8 down unless noted.
The target in experiment [19] is NADPH oxidase 4 (Homo sapiens) (UniProt Q9NPH5). Nature of the experiment: NOX4-dependent H2O2 signal modulators, primary screen, NOX inhibitor project, cell-based, HEK293-NOX4, tetracycline-induced, Amplex Red fluorescence (AID 1160). The settings on record: 45 min; higher = more signal, called active from +8 up or from −8 down unless noted.
Experiment [20] addresses NADPH oxidase 5 (Homo sapiens) (UniProt Q96PH1). Put plainly: NOX5-dependent H2O2 signal modulators, primary screen, NOX inhibitor project, cell-based, HEK293-NOX5, Amplex Red fluorescence (AID 1161). The note with it: HEK293-NOX5, ionomycin, 45 min, higher = more signal.

Activity calls are given as the source filed them. Unless noted, how the calls were made is not given here.

Chain of Streptavidin (Streptomyces avidinii) (P22629 whole entry, looked up): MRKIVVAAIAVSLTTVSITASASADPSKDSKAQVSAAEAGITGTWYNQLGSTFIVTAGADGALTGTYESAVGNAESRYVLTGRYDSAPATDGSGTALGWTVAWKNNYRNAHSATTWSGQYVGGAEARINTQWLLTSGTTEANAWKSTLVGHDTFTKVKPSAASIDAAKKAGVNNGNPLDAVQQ
Chain of Torsin-1A (Homo sapiens) (O14656 whole entry, looked up): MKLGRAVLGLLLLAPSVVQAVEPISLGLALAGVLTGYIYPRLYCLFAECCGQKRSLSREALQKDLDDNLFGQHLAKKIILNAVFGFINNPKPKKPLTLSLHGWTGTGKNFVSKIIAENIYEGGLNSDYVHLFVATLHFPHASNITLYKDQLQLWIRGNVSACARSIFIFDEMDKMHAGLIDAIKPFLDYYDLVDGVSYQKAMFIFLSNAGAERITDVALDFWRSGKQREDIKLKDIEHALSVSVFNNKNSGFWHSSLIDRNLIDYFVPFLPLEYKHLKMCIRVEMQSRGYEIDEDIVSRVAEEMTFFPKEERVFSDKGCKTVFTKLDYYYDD
Chain of NADPH oxidase 4 (Homo sapiens) (Q9NPH5 whole entry, looked up): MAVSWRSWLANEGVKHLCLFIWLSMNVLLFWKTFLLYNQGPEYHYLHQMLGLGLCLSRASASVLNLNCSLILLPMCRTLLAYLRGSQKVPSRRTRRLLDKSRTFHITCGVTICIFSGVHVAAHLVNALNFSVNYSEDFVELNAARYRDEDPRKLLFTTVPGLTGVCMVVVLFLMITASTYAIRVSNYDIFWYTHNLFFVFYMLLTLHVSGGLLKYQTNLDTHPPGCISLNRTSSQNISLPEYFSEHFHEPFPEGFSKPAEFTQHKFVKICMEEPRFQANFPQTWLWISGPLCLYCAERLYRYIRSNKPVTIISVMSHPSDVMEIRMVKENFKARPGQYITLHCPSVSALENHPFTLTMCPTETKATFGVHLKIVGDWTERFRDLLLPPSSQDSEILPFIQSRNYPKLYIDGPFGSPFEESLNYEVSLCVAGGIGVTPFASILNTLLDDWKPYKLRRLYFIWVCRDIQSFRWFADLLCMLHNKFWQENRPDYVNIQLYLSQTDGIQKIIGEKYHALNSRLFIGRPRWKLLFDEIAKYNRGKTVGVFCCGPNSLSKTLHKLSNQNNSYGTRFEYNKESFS
Chain of NADPH oxidase 5 (Homo sapiens) (Q96PH1 whole entry, looked up): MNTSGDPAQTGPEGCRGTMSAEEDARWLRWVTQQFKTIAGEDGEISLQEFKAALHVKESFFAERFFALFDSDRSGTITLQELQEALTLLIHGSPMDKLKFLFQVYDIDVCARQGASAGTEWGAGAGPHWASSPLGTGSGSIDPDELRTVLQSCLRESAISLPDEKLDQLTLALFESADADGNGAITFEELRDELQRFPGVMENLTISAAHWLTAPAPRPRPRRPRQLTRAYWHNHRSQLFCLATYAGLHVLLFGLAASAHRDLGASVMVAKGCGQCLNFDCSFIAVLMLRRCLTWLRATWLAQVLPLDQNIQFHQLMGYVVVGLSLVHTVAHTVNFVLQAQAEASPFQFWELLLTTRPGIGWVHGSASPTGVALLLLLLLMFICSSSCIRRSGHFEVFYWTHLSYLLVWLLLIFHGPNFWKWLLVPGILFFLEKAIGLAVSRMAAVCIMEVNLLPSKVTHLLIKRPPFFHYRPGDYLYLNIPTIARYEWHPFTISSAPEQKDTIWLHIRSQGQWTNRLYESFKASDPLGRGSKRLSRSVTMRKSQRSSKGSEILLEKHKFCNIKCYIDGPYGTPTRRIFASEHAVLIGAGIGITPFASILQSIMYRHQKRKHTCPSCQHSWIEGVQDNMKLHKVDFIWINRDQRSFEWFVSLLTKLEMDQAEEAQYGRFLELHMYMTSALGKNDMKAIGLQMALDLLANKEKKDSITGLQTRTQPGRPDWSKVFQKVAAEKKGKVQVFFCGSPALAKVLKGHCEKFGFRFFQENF
Chain of NADPH oxidase 2 (Homo sapiens) (P04839 whole entry, looked up): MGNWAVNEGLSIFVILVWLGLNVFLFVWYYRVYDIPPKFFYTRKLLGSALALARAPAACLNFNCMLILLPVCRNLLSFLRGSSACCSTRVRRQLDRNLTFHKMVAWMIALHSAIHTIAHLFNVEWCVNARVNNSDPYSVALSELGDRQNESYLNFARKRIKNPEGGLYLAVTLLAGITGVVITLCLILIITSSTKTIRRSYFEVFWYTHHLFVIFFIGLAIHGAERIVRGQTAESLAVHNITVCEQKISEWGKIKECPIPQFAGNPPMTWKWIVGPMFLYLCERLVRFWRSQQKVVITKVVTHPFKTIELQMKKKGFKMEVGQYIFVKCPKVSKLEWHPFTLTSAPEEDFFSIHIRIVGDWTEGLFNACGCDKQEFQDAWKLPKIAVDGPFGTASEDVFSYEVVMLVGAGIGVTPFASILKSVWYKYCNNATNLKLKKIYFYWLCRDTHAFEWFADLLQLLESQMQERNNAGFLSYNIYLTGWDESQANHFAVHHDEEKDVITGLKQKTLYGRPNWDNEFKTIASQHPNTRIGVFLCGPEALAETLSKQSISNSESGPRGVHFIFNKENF

As to `COC(=O)[C@@]1(Cc2ccccc2)[C@H]2c3cc(C(=O)N(C)C)n(C)c3C[C@H]2CN1C(=O)c1ccccc1`, the composite z-score in experiment [1] is 0.253; in experiment [6], 1.78; in [7], 0.0091; in the experiment with Torsin-1A (Homo sapiens) [8], 0.0264; in the experiment with Torsin-1A (Homo sapiens) [9], 1.51; in experiment [10], -0.916. The compound further returned a composite z-score in [12] of 0.113. Further, the z-score is -0.782 (inactive) in [2]; 0.323 (inactive) in experiment [3]; 0.194 (inactive) in experiment [4]; 0.189 (inactive) in [5]; -0.741 (inactive) in experiment [11]; 1.24 (inactive) in experiment [13]. The z-score in experiment [14] was 0.373 (inactive); in [15] it was 0.747 (inactive); in [16] it was 0.617 (inactive); in experiment [17] it was 0.553; in [18], 0.294 (inactive); in experiment [19], -0.0833 (inactive). Moreover, the z-score in experiment [20] is -2.5.

`COC(=O)[C@H]1C(=O)c2ccccc2O[C@@](C(=O)OC)(c2ccccc2)[C@@H]1c1ccccc1`: the composite z-score in experiment [1] was 0.107; in experiment [6], -0.37; in [7], 0.177; with Torsin-1A (Homo sapiens) [8], 0.0049; with Torsin-1A (Homo sapiens) [9], 0.0856; in experiment [10], 0.0053. The composite z-score in experiment [12] was -0.199. In addition, the z-score in experiment [2] was -1.35 (inactive); in experiment [3], 0.352 (inactive); in [4] it was -0.523 (inactive); in experiment [5], 1.24 (inactive); in experiment [11] it was 0.0473 (inactive); in experiment [13], 0.251 (inactive). Besides, the z-score in [14] was -0.528 (inactive); in [15], -0.591 (inactive); in experiment [16] it was -0.56 (inactive); in experiment [17] it was -0.651; in [18] it was 1.19 (inactive); in [19] it was 0.752 (inactive). In addition, the z-score in experiment [20] worked out at 0.627.

Consider `OCc1ccc(C2=CC(C3CC3)N(Cc3sc4ccccc4c3Cl)CC2)cc1` (stereo not given), for which the composite z-score in [1] worked out at 0.074; in experiment [6] it was 0.337; in [7], 0.0028; in the experiment with Torsin-1A (Homo sapiens) [8], 0.771; with Torsin-1A (Homo sapiens) [9], 0.679; in [10] it was 1.65. In addition, the composite z-score in experiment [12] is 0.0253. Also, the z-score in [2] was -3.22 (inactive); in [3], -0.259 (inactive); in [4] it was 7.14 (inactive); in experiment [5] it was -2.05 (inactive); in [11] it was -2 (inactive); in experiment [13], 13.6 (active). The z-score is 2.7 (inactive) in [14]; 0.258 (inactive) in experiment [15]; 1.51 (inactive) in experiment [16]; -0.627 in [17]; 0.703 (inactive) in experiment [18]; -1.07 (inactive) in experiment [19]. Further, in [20], the z-score is -1.55.

Regarding `COC(=O)NCC=Cc1nc(CCC=CC(=O)O[C@H]2CC3CC(=O)O[C@@H](C=CCC(C)C)C[C@@H]4CC[C@H](C)[C@@H](C[C@@H](OC)C[C@H](C2)O3)O4)co1`, the composite z-score was -0.335 in experiment [1]; -0.875 in experiment [6]; -0.159 in experiment [7]; -0.429 with Torsin-1A (Homo sapiens) [8]; -0.653 with Torsin-1A (Homo sapiens) [9]; 0.0788 in experiment [10]. Further, in experiment [12], the composite z-score is -0.213. Besides, the z-score is -3.73 (inactive) in [2]; 0.881 (inactive) in experiment [3]; 0.106 (inactive) in experiment [4]; -1.96 (inactive) in experiment [5]; -0.0987 (inactive) in [11]; 0.465 (inactive) in experiment [13]. For the same compound, the z-score is 0.0987 (inactive) in experiment [14]; -0.0546 (inactive) in experiment [15]; -0.195 (inactive) in [16]; -0.975 in experiment [17]; 0.902 (inactive) in experiment [18]; 0.594 (inactive) in experiment [19]. In addition, in [20], the z-score was -0.00689.
